aSyn UTR act: Activators working through SNCA 5'UTR binding (MLPCN); alpha-synuclein 5'UTR reporter, activators screen; activity score, % (tested at 7.5 µM), hits read low; 300,000 compounds, 7.1% hits; AID 1814; in the data active means activity score below about -60%
The depositor's hits bear a star. Not all results are given here.

What do the screens show for `COc1ccccc1C(=O)NNC(=S)Nc1ccccc1`?
aSyn UTR act: -107*

Results for O=Cc1c(OCc2ccccc2)ccc2ccccc12 ?
aSyn UTR act: -131*

How did Cn1c(NC(=S)Nc2ccccc2)nc2ccccc21 do in these assays?
aSyn UTR act: -99*

How did CCOC(=O)/C(C#N)=C(C)/C=C1\Sc2ccccc2N1CC do in these assays?
aSyn UTR act: -105*

Results for CC(C)Oc1ccc(C(=O)NC2CCCCC2)cc1 ?
aSyn UTR act: -91*

How did CC(C)CSC1=NSC2=NC(=O)/C(=C\c3cccs3)C(=N)N12 do in these assays?
aSyn UTR act: -69*

Results for CN1CCN(c2ccc(NC(=O)COc3ccccc3)cc2Cl)CC1 ?
aSyn UTR act: -192*

Results for N=c1c2ccccc2nnn1-c1ccc(C(F)(F)F)cc1 ?
aSyn UTR act: -147*

How did CN(CC1COc2ccccc2O1)C(=O)c1ccc(N(C)C)cc1 (stereo unspecified) do in these assays?
aSyn UTR act: -62*

Results for COc1ccc2nc(C)cc(Nc3ccc(N4CCN(C)CC4)cc3)c2c1 ?
aSyn UTR act: -87*

Results for c1ccc(-c2cn3nc(-c4ccccc4)sc3n2)cc1 ?
aSyn UTR act: 101

What do the screens show for `COc1ccc(/C=N/NC(=O)c2cnccn2)cc1O`?
aSyn UTR act: -63*

How did COc1ccc(C(=O)c2cnc(/N=C/N(C)C)s2)cc1 do in these assays?
aSyn UTR act: -93*

How did CCOc1ccc(C(=O)Nc2nnc(SCC(=O)NCC3CCCO3)s2)cc1 (stereo unspecified) do in these assays?
aSyn UTR act: 76

How did Cc1cccnc1Nc1nc(-c2ccc(O)cc2O)cs1 do in these assays?
aSyn UTR act: -188*

Results for Cc1cccc(/C=C2/Sc3ccc(C(=O)NCCCN4CCOCC4)cc3NC2=O)c1 ?
aSyn UTR act: -69*

Results for COc1ccc(OC)c(Nc2nc(NCCO)c3ccccc3n2)c1 ?
aSyn UTR act: -68*

What do the screens show for `c1ccc2nc3c(nc2c1)[nH]c1ccccc13`?
aSyn UTR act: -171*

How did COc1ccc(-n2c(C)nn(CCOc3ccccc3)c2=O)cc1 do in these assays?
aSyn UTR act: -90*

Results for O=C(Nc1ccccc1)O/N=C/c1ccc(F)cc1 ?
aSyn UTR act: -189*

How did O=C(c1cc(COc2cccc(C(F)(F)F)c2)on1)N1C[C@H]2CC[C@H]1C2 do in these assays?
aSyn UTR act: -117*

How did Nc1ccccc1-c1nc2ccccc2[nH]1 do in these assays?
aSyn UTR act: -163*

How did O=C(CCl)Nc1cccc(S(=O)(=O)NC2=NCCC2)c1 do in these assays?
aSyn UTR act: -180*

What do the screens show for `CNC1=C(N(C(C)=O)c2ccc(Br)cc2)C(=O)c2ccccc2C1=O`?
aSyn UTR act: 111

What do the screens show for `C/C(=N/NC(=O)OC(C)(C)C)c1ccco1`?
aSyn UTR act: -86*

How did Nc1c(C(=O)c2ccc(Cl)cc2)sc2nc3c(cc12)CCC3 do in these assays?
aSyn UTR act: -108*

Results for CCCNC(=O)c1ccc2c(=O)c(O)c(-c3ccsc3)[nH]c2c1 ?
aSyn UTR act: 87

What do the screens show for `COc1ccc(-c2csc(N)n2)cc1`?
aSyn UTR act: -101*

How did O=[N+]([O-])c1cc(/C=N\Nc2nc(-c3ccccc3)cs2)ccc1O do in these assays?
aSyn UTR act: -67*

Results for Cc1ccc(N/C=C2\C(=O)C3(C)CCC2C3(C)C)cc1C (stereo unspecified) ?
aSyn UTR act: -63*

What do the screens show for `CC(C)Cc1cc(-c2ccco2)c(C#N)c(N)n1`?
aSyn UTR act: 70

What do the screens show for `Cc1ccc(Nc2cc(C)nc(-c3ccccc3O)n2)cc1`?
aSyn UTR act: -116*

Results for COCCOC(=O)c1[nH]c2c(c1C)C(=O)CC(c1cccs1)C2 (stereo unspecified) ?
aSyn UTR act: 64

How did Cc1cc(C)n(-c2ncc(-c3ccccc3)nn2)n1 do in these assays?
aSyn UTR act: -69*

What do the screens show for `O=C(CSc1nc2ccccc2[nH]1)c1ccccc1F`?
aSyn UTR act: -162*

What do the screens show for `Cc1[nH]c2ccccc2c1C(=O)CSc1ccccn1`?
aSyn UTR act: -68*

How did c1ccc2sc(NCC3CCCO3)nc2c1 (stereo unspecified) do in these assays?
aSyn UTR act: -151*

How did O=C(Nc1ccccc1O)c1csc2c1CCCC2 do in these assays?
aSyn UTR act: -157*

Results for CSc1nc2ncc(-c3ccsc3)c(N)n2n1 ?
aSyn UTR act: -62*

How did O=C(O)c1ccccc1-c1ncc(-c2ccccc2)o1 do in these assays?
aSyn UTR act: -137*

Results for Cc1ccc2nc(-c3cc(-c4ccccc4)no3)cn2c1 ?
aSyn UTR act: 86

What do the screens show for `Cc1ccc(C(=O)c2cc3ccccc3o2)cc1[N+](=O)[O-]`?
aSyn UTR act: -119*

How did Clc1ccc(-c2nnc(-c3ccc(Br)o3)o2)c(Cl)c1 do in these assays?
aSyn UTR act: -192*

Results for COc1cc(/C=N/NC(=O)CC2(C)OCCCO2)ccc1OCc1ccc(Cl)cc1Cl ?
aSyn UTR act: -70*

How did O=C(Nc1ccc(F)c(Cl)c1)c1nsc(Cl)c1Cl do in these assays?
aSyn UTR act: -110*

How did Cc1ccnc(SCc2nc3ccccc3s2)n1 do in these assays?
aSyn UTR act: -181*

What do the screens show for `COCCNC(=O)c1cc2oc3ccccc3c2n1C`?
aSyn UTR act: -99*

How did CC(Cc1cccs1)NC(=O)Nc1ccc(Cl)cc1 (stereo unspecified) do in these assays?
aSyn UTR act: -221*

How did CC1CCc2c(C(=O)Nc3nccs3)csc2C1 (stereo unspecified) do in these assays?
aSyn UTR act: -151*

Results for Cc1ccc(C(=O)COC(=O)c2cccc(NC(=O)c3ccc([N+](=O)[O-])cc3[N+](=O)[O-])c2)cc1 ?
aSyn UTR act: -162*

Results for CSc1ccc(/C=C/C(=O)NC(=O)c2ccccc2O)cc1 ?
aSyn UTR act: -119*

Results for CCn1nnnc1SCC(=O)Nc1ccc2c(c1)OCCO2 ?
aSyn UTR act: -118*

What do the screens show for `c1ccc(COc2ccc(Nc3ncnc4nc[nH]c34)cc2)cc1`?
aSyn UTR act: -85*

What do the screens show for `Cc1ccc(NC(=S)NNC(=O)c2nn(C)cc2Cl)cc1`?
aSyn UTR act: -90*

Results for COc1ccc(CCNC(=O)c2cccn2C)cc1 ?
aSyn UTR act: -89*

What do the screens show for `Cc1ccc(N=Cc2c(O)[nH]c3ccccc23)c([N+](=O)[O-])c1`?
aSyn UTR act: -169*

Results for Cc1ccccc1CNC(=O)Nc1ccc(Cl)cc1 ?
aSyn UTR act: -110*

What do the screens show for `COc1ccc(-n2cnc3cc(N)ccc32)cc1`?
aSyn UTR act: -75*

Results for CCc1ccccc1NC(=O)c1cc(-c2cccc(O)c2)on1 ?
aSyn UTR act: -81*

Results for Clc1ccc(Nc2nc(-c3ccncc3)cs2)cc1 ?
aSyn UTR act: -85*

What do the screens show for `O=C(Nc1ccccc1N1CCCC1)c1cc2ccccc2o1`?
aSyn UTR act: -252*

Results for O=C(/C=C/c1ccc(O)c([N+](=O)[O-])c1)c1ccc2ccccc2c1 ?
aSyn UTR act: -124*

How did Cc1csc(NC(=O)c2cnccn2)n1 do in these assays?
aSyn UTR act: -105*

What do the screens show for `O=C(Nc1ccc(F)cc1F)c1csc(-c2cccs2)n1`?
aSyn UTR act: -270*

What do the screens show for `COc1ccc(CCn2nc(C)c([N+](=O)[O-])c2C)cc1`?
aSyn UTR act: -101*

Screens: PubChem, Broad Institute
